For twelve compounds, growth results are on record in PubChem BioAssay (NCI).

Compounds without any hit were thinned out: in the full panel of roughly 83,000, 20% have a hit.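 96-well plates, one dose, 48 hours. Percent growth reported; active if below 10.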 Unmarked numbers belong to inactive results. Active and inactive are the calls of the source.

For the experiment, the system named is KM12 colon. As to the kind of experiment: NCI-60 one-dose screen, 48 h (100 = growth as untreated, 0 = no growth, -100 = all killed). The following applies: 10 µM unless noted.
`CC1(C)CC[C@]2(C(=O)N3CCOCC3)CC[C@]3(C)C(=CC[C@@H]4[C@@]5(C)C/C(=C/c6ccncc6)C(=O)C(C)(C)[C@@H]5CC[C@]43C)[C@@H]2C1`: the growth is 6.58% (active).
With `O=C(Nc1cccnc1Nc1ccc(Cl)cc1)c1cn(Cc2ccc(F)cc2)nn1`, the growth is 102%.
Take `C=C1C(=O)O[C@H]2[C@H]1CC/C(CNC(=O)c1cc3ccccc3[nH]1)=C\CC[C@@]1(C)O[C@@H]21`: the growth is -38.4% (active).
The value for `C=CCN=C(N)SCCCCCCSC(N)=NCC=C` was 97.5%.
As to `CNC(=O)c1c(NC(=O)c2ccc(C(C)(C)C)cc2)sc2c(CN(C)C)c(O)ccc12`, the growth is -79.6% (active).
Turning to `COc1ccc(C/C(C)=C(\c2ccc(O)cc2)c2ccc(OCCN3CCCC3)cc2)cc1`, the growth is 106%.
To `S=c1ssnc1-c1cccs1` belongs 92.1%; to `COc1cc(/C=C/c2cc(/C=C/c3ccc(O)c(OC)c3)n(C(=O)Nc3ccc(F)cc3)n2)ccc1O`, 2.44% (active); to `COc1cc2c3c(n(CCCCNCCCn4c5c(c6cc(OC)c(OC)cc6c4=O)C(=O)c4cc6c(cc4-5)OCO6)c(=O)c2cc1OC)-c1cc2c(cc1C3=O)OCO2`, 93.8%.
Turning to `COc1cc(-c2cc(-c3ccc(Nc4ncnc5cc(Cl)ccc45)cc3)nc(N3CCN(C)CC3)n2)cc(OC)c1OC`, the growth is 86.1%.
To `COc1cc(C(=O)/C=C/c2ccc(N3CCN(C)CC3)cc2)cc(OC)c1OC` belongs 99.3%.
`Cc1ccc2[nH]c(=O)c3c(c2c1)OC(N)=C(C#N)C31C(=O)c2cccc3cccc1c23` (configuration not stated): the growth is 94.4%.
